Laboratory results from the supplement of paper PMC10338343.
± gives the standard deviation.

Tests used:
[1] = system: MILI (PIWIL2) piRISC loaded with L1MC piRNA (26 nt); experiment: pre-steady-state target cleavage rate (min^-1); guide: L1MC piRNA 5'p-UAACUAAAUACUAUGCAAGCUGUAGG; higher = faster piRNA-guided slicing of the target
Outline: (§1)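 The pre-steady-state cleavage rate was obtained by Cleave-'n-Seq with a burst-and-steady-state fit. A transcribed, DNA-blocked target RNA library (0.1 nM) was mixed with 1 nM active affinity-purified piRISC carrying one synthetic guide, with or without 500 nM GTSF1 partner protein, in HEPES–potassium acetate buffer at 33 °C for 0–8 or 0–960 min. Uncleaved targets were sequenced and normalised to depth and to weakly complementary targets, with three trials pooled and k3 capped at 0.0001 min^-1.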

[2] = system: EfPiwi piRISC loaded with L1MC piRNA (26 nt); experiment: pre-steady-state target cleavage rate (min^-1); auxiliary factor: 500 nM Ephydatia muelleri Gtsf1; guide: L1MC piRNA 5'p-UAACUAAAUACUAUGCAAGCUGUAGG; MIWI and MILI are mouse PIWI proteins and EfPiwi is from a freshwater sponge; tags in brackets are library labels; higher = faster piRNA-guided slicing of the target
Outline: as §1

[3] = auxiliary factor: 500 nM mouse GTSF1
[4] = auxiliary factor: none (no GTSF1)

Row | Sequence | pre-steady-state target cleavage rate [1, 3] | pre-steady-state target cleavage rate [1, 4] | pre-steady-state target cleavage rate [2]
1 | UCCUCCUACAGCAUGCAUAGUAUAUAGUUA | 0.243 ± 0.021 | 0.00579 ± 0.0023 | 0.00519 ± 0.0032
2 | UCCUCCUACAGCAUGCAUAGUAUUUAGUUA | 0.316 ± 0.021 | 0.0117 ± 0.0029 | 0.0743 ± 0.019
3 | UCCUGGUUCACCUUGCAUAGUAUUUAGUUA | 0.128 ± 0.022 | 0.00513 ± 0.0027 | 0.0052 ± 0.0033
4 | UCCUGGAACUCGUUGCAUAGUAUUUAGUUA | 0.154 ± 0.018 | 0.00417 ± 0.0024 | 0.00531 ± 0.0017
5 | UCCUCCUACAGCAUGCAUAGUAAUUAGUUA | 0.251 ± 0.024 | 0.00544 ± 0.0019 | 0.0115 ± 0.0038
6 | UCCUCCUACUAGCUUGCAUAGUAUUUAGUUA | 0.13 ± 0.013 | 0.00589 ± 0.002 | 0.127 ± 0.035
7 | UCCUGGUUGUGCUUGCAUAGUAUUUAGUAA | 0.0938 ± 0.02 | 0.00427 ± 0.0031 | 0.00401 ± 0.0038
8 | UCCUGGUACAGCUUGCAUAGUAUUUAGUUU [g2:g24:cont:t1U] | 0.249 ± 0.016 | 0.0218 ± 0.0053 | 0.117 ± 0.038
9 | UCCUGCAUCAGCUUGCAUAGUAUUUAGUAA | 0.223 ± 0.019 | 0.00464 ± 0.0032 | 0.00847 ± 0.0021
10 | UCCUGGAUGAGCGUUGCAUAGUAUUUAGUUA | 0.192 ± 0.017 | 0.00904 ± 0.0031 | 0.00582 ± 0.0034
11 | UCCUGGUUGAGCUUGCAUAGUAUUUAGUAA | 0.196 ± 0.022 | 0.00595 ± 0.0027 | 0.00604 ± 0.0023
12 | UCCUGGAACAGCUGUGCAUAGUAUUUAGUUA | 0.206 ± 0.015 | 0.00954 ± 0.0024 | 0.00999 ± 0.0023
13 | UCCUGCUACACGUUGCAUAGUAUUUAGUUA | 0.289 ± 0.026 | 0.0118 ± 0.0026 | 0.0175 ± 0.0063
14 | UCCUGGAUGUCGUUGCAUAGUACUUAGUUA | 0.0399 ± 0.011 | 0.00463 ± 0.0029 | 0.00365 ± 0.0035
15 | UCCUGGAUCUGCUUGCAUUGUAUUUAGUUA | 0.159 ± 0.015 | 0.00477 ± 0.0023 | 0.00657 ± 0.003
16 | UCCUGGUACAGCUUGCAUAGUAUUAAGUUA | 0.252 ± 0.041 | 0.00423 ± 0.0038 | 0.00521 ± 0.0021
17 | UCCUGCUACACCUUGCAUAGUAAUUAGUUA | 0.157 ± 0.026 | 0.00684 ± 0.002 | 0.00647 ± 0.0028
18 | UCCUCCUACCAGCUUGCAUAGUAUUUAGUUA | 0.275 ± 0.017 | 0.00841 ± 0.0025 | 0.0186 ± 0.0056
19 | UCCUCGUACAGCUUGCAUAGUAAUUAGUUA | 0.283 ± 0.017 | 0.00698 ± 0.0019 | 0.111 ± 0.033
